# Test results from PubChem BioAssay (EPA / NIEHS).
# Values joined by “and” are separate entries in the source; they are usually repeats but may differ in a detail not shown here. Equal values may be shown once. Results filed as inconclusive are left out. Active and inactive are the calls of the source. How the source made its calls: active means hit-call score of the fitted dose curve at least 0.9, where 1 is the maximum; inconclusive means response in the unintended direction; inactive means score below 0.9.
# Tests used:
# [1] = biological target: human Peripheral-type Benzodiazepine Receptor (PBR), TSPO (gene 706) (UniProt P30536); assay: NVS_MP_hPBR: NovaScreen (NVS) Membrane Protein Assay for human Peripheral-type Benzodiazepine Receptor (PBR) (AID 2283331);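 further: hits reduce radioligand binding relative to DMSO baseline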
# Summary of the method: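 Cell-free radioligand displacement, human colonic membranes, 1 h exposure. Filter radiodetection read-out. Single-concentration duplicates (25 uM), then concentration-response for actives; DMSO negative control.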
# [2] = biological target: rat Peripheral-type Benzodiazepine Receptor (PBR), Tspo (gene 24230) (UniProt P16257); assay: NVS_MP_rPBR: NovaScreen (NVS) Membrane Protein Assay for rat Peripheral-type Benzodiazepine Receptor (PBR) (AID 2283335)
# Summary of the method: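 Competitive displacement of specific radioligand from rat kidney membrane PBR, read by filtration and scintillation after 1 h. Compounds first tested at 25 uM in duplicate, then in concentration series; signal loss relative to DMSO.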
# NCBI gene 24521 = assay: NVS_IC_rKATPCh: NovaScreen (NVS) Ion Channel Assay for rat Potassium Channel, ATP-Sensitive (KATPCh) (AID 2283319)
# Summary of the method: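 Primary duplicate screen at 25 uM, then singleton concentration series to 50 uM maximum, in a rat cortex membrane radioligand displacement assay. Binding measured by filtration and scintillation 2 h post-dose; DMSO baseline.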
# [3] = biological target: rat Gamma-Aminobutyric Acid Type A Receptor, Non-Selective (GABAR-NonSelective), Gabra1 (gene 29705) (UniProt P62813); assay: NVS_LGIC_rGABAR_NonSelective: NovaScreen (NVS) Ligand-Gated Ion Channel Assay for rat Gamma-Aminobutyric Acid Type A Receptor, Non-Selective (GABAR-NonSelective) (AID 2283326)
# Summary of the method: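 Compounds were first screened in duplicate at 25 uM, with actives run as singleton concentration series (max 50 uM). Binding of a radioligand to rat whole-brain GABA-A preparation was measured by filtration and scintillation counting after 1 h, DMSO baseline.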
# [4] = biological target: rat Neonicotinoid receptor (NNR), Chrna7 (gene 25302) (UniProt Q05941); assay: NVS_LGIC_rNNR_BungSens: NovaScreen (NVS) Ligand-Gated Ion Channel Assay for rat Neonicotinoid receptor (NNR) (AID 2283315)
# Summary of the method: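 Rat cortical membrane preparation incubated 2.5 h with tritiated or iodinated radioligand and test chemical. Bound radioactivity was filtered and counted by scintillation, and displacement was analysed against DMSO.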
# Chain of rat Peripheral-type Benzodiazepine Receptor (PBR), Tspo (gene 24230) (P16257 whole entry, looked up): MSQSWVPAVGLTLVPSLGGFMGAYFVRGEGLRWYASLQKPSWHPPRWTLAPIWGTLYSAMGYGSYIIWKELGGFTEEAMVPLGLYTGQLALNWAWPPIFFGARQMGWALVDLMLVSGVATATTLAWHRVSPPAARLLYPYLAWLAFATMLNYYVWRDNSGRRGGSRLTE
# Chain of human Peripheral-type Benzodiazepine Receptor (PBR), TSPO (gene 706) (P30536 whole entry, looked up): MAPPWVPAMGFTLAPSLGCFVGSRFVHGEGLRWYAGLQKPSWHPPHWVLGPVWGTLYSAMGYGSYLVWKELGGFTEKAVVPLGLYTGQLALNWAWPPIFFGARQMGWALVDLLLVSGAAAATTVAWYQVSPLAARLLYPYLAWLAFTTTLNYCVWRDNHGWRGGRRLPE
# Chain of rat Gamma-Aminobutyric Acid Type A Receptor, Non-Selective (GABAR-NonSelective), Gabra1 (gene 29705) (P62813 whole entry, looked up): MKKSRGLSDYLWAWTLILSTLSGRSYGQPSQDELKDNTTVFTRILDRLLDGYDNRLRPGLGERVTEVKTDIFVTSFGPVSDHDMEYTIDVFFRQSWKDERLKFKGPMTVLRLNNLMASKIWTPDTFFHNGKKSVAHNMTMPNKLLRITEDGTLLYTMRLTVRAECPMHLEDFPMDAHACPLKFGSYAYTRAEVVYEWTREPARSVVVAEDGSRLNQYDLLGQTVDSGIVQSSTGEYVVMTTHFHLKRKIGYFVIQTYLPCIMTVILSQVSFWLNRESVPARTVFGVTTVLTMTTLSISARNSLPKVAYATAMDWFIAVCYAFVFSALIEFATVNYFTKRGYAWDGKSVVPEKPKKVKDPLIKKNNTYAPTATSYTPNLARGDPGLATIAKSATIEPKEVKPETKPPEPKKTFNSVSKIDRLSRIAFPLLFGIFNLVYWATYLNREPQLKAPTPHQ
# Chain of rat Neonicotinoid receptor (NNR), Chrna7 (gene 25302) (Q05941 whole entry, looked up): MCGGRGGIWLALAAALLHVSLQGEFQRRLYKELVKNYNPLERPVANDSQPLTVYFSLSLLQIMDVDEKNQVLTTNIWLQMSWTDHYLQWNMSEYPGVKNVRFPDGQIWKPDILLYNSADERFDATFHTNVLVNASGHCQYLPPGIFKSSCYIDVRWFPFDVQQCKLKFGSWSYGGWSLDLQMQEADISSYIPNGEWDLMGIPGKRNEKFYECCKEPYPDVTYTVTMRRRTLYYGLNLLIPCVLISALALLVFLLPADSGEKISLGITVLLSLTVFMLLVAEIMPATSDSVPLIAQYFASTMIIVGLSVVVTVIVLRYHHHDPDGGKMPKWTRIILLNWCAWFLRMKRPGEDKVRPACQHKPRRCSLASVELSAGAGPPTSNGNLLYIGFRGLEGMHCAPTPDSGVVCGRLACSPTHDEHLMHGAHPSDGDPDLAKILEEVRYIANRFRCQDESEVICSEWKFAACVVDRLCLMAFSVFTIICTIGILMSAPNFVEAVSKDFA
structure (smiles),measurement,setting,value
CCNc1nc(N)nc(Cl)n1,outcome,[1],inactive
same,outcome,[2],inactive
CN(C)C(=O)Nc1ccc(Cl)c(Cl)c1,outcome,NCBI gene 24521,inactive
same,AC50,[1],19.9 µM (active)
same,AC50,[2],8.92 µM (active)
CCCCOC(=O)[C@@H](C)Oc1ccc(Oc2ccc(C(F)(F)F)cn2)cc1,outcome,[1],inactive
same,outcome,[2],inactive
CCN(CC)C(=O)c1cccc(C)c1,AC50,[1],20.1 µM (active)
same,AC50,[2],8.73 µM (active)
CC(C)CCCCCCc1ccc(O)cc1,outcome,[1],inactive
COC(=O)CSc1cc(N=c2sc(=O)n3n2CCCC3)c(F)cc1Cl,outcome,[3],inactive
same,outcome,[1],inactive
same,outcome,[2],inactive
N[C@@H](Cc1cc(I)c(Oc2ccc(O)c(I)c2)c(I)c1)C(=O)O,outcome,[4],inactive
same,AC50,[2],9.05 µM (active) and 6.01 µM (active) and 8.66 µM (active)
